{"source": "PubChem BioAssay AID1345085", "about": "(National Center for Advancing Translational Sciences (NCATS), 2018)", "note": "Results filed as inconclusive are left out. Active and inactive are the calls of the source. Calls come from the whole dose curve; as a rule, active = well fitted cell-killing curve with a large enough effect; inconclusive = small, poorly fitted or top-dose-only effect, or effect the other way; inactive = no such curve, though single readings can be large or run the other way. % is set by controls: 0 for no effect and ±100 for the full control effect; potency is the fitted concentration of half-maximal effect."}
{"system": "Tov-21-G", "test": "Confirmatory qHTS for gynecologic anti-cancer compounds from libraries of approved drugs and bioactive compounds; note: nearly all actives have a fitted effect of over 55% in size", "conditions": "gynecologic cancer cell panel viability, ATPlite luminescence, 48 h; series mostly up to 57.7 µM; activity change, negative = viability loss: at the top concentration", "summary_of_the_method": "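Seeding 1,000 cells per well preceded overnight (16 h) attachment, after which 48 h drug treatment across 57.5 uM–0.977 nM (11 points) was applied. Remaining cellular ATP, detected by ATPlite luminescence, defined IC50.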"}
{"smiles": "Cc1cc(CN2CCN(c3c(Br)cnc4nc(-c5ccc(N6CCN(C)CC6)cc5)[nH]c34)CC2)no1", "Potency": "24.3 µM (active)"}
{"smiles": "CC(=O)O[C@H]1C(=O)[C@@]2(C)[C@H]([C@H](OC(=O)c3ccccc3)[C@]3(O)C[C@H](OC(=O)[C@H](O)[C@@H](NC(=O)c4ccccc4)c4ccccc4)C(C)=C1C3(C)C)[C@]1(OC(C)=O)CO[C@@H]1C[C@@H]2O", "activity change, negative = viability loss": "0.907% [at 11 µM] (inactive)"}
{"smiles": "COc1ccc(OC)c(-c2nnc3ccc(-c4ccc(OC)c(O[C@@H]5CCOC5)c4)nn23)c1", "activity change, negative = viability loss": "-39.4% (inactive)"}
{"smiles": "CC(C)c1nn(-c2c(Cl)cccc2Cl)c2nc(Cc3ccc(OCCO)cc3)[nH]c(=O)c12", "Potency": "0.0863 µM (active)"}
{"smiles": "C#C[C@]1(O)CC[C@H]2[C@@H]3CCC4=CC(=O)CC[C@@H]4[C@H]3CC[C@@]21CC", "activity change, negative = viability loss": "12.4% (inactive)"}
{"smiles": "CN(C)C1CCN(C(=O)c2ccc(NC(=O)Nc3nc(N4CCOCC4)nc(N4CCOCC4)n3)cc2)CC1", "Potency": "0.172 µM (active)"}
{"smiles": "Nc1ccn([C@@H]2O[C@H](CO)[C@@H](O)C2(F)F)c(=O)n1", "Potency": "6.11 µM (active)"}
{"smiles": "Nc1ccccc1NC(=O)c1ccc(CNC(=O)OCc2cccnc2)cc1", "Potency": "7.69 µM (active)"}
{"smiles": "CNC(=O)c1ccccc1Sc1ccc2c(/C=C/c3ccccn3)n[nH]c2c1", "Potency": "10.9 µM (active)"}
{"smiles": "NS(=O)(=O)OC[C@@H]1C[C@@H](n2ccc3c(N[C@H]4CCc5ccccc54)ncnc32)C[C@@H]1O", "Potency": "1.72 µM (active)"}
{"smiles": "O=C1c2c(O)ccc(O)c2C(=O)c2c(NCCNCCO)ccc(NCCNCCO)c21", "Potency": "4.32 µM (active)"}
{"smiles": "Nc1ccc(C(=O)Nc2cccc(-c3nc(N4CCOCC4)c4oc5ncccc5c4n3)c2)cn1", "Potency": "6.11 µM (active)"}
{"smiles": "CCC1=CC2CN(C1)Cc1c([nH]c3ccccc13)[C@@](C(=O)OC)(c1cc3c(cc1OC)N(C)[C@H]1[C@@](O)(C(=O)OC)[C@H](OC(C)=O)[C@]4(CC)C=CCN5CC[C@]31[C@@H]54)C2", "note": "(some centres not stated)", "Potency": "2.37 µM (active)"}
{"smiles": "Cc1cncc2cccc(S(=O)(=O)N3CCCN(C(=O)CN)C[C@@H]3C)c12", "activity change, negative = viability loss": "-18.6% (inactive)"}
{"smiles": "C[C@]12CCC(=O)C=C1CC[C@@H]1[C@@H]2[C@@H](O)C[C@@]2(C)[C@H]1CC[C@]2(O)C(=O)CO", "activity change, negative = viability loss": "12% (inactive)"}
{"smiles": "COc1cc(Nc2c(C#N)cnc3cc(OCCCN4CCN(C)CC4)c(OC)cc23)c(Cl)cc1Cl", "Potency": "1.72 µM (active)"}
{"smiles": "COc1cc(N2CCC(N(C)C)CC2)ccc1Nc1ncc(Cl)c(Nc2ccccc2P(C)(C)=O)n1", "Potency": "1.72 µM (active)"}
{"smiles": "COc1cc(F)c(F)c(Nc2ccc(I)cc2F)c1NS(=O)(=O)C1(CC(O)CO)CC1", "note": "(configuration not stated)", "Potency": "13.7 µM (active)"}
{"smiles": "NC1(c2ccc(-c3nc4ccn5c(=O)[nH]nc5c4cc3-c3ccccc3)cc2)CCC1", "activity change, negative = viability loss": "-10.2% (inactive)"}
{"smiles": "CC(C)C[C@H](NC(=O)[C@H](Cc1ccccc1)NC(=O)c1cnccn1)B(O)O", "Potency": "0.0968 µM (active)"}
{"smiles": "Cc1cnc(Nc2ccc(CN3CCOCC3)cc2)nc1Nc1cccc(S(=O)(=O)NC(C)(C)C)c1", "Potency": "0.243 µM (active)"}
{"smiles": "Cc1ccc(C(=O)Nc2cccc(C(F)(F)F)c2)cc1-c1ccc2nc(NCCN3CCOCC3)ncc2c1", "Potency": "4.85 µM (active)"}
{"smiles": "CCCC(Nc1nc(-c2ccc(NC(=O)NCC)c(OC)c2)ncc1C)c1cccnc1", "note": "(configuration not stated)", "Potency": "0.0306 µM (active)"}
{"smiles": "CC(C)C[C@H](NC(=O)[C@H](CCc1ccccc1)NC(=O)CN1CCOCC1)C(=O)N[C@@H](Cc1ccccc1)C(=O)N[C@@H](CC(C)C)C(=O)[C@@]1(C)CO1", "Potency": "2.17 µM (active)"}
{"smiles": "Nc1ccccc1NC(=O)c1ccc(CNc2nccc(-c3cccnc3)n2)cc1", "Potency": "2.43 µM (active)"}
{"smiles": "COc1cc2c(Oc3ccc(-c4cnc(Nc5ccc(F)cc5)n(C)c4=O)cc3F)ccnc2cc1OCCCN1CCOCC1", "Potency": "19.3 µM (active)"}
{"smiles": "CCc1cccc(CC)c1NC(=O)N1Cc2[nH]nc(NC(=O)c3ccc(N4CCN(C)CC4)cc3)c2C1", "Potency": "2.73 µM (active)"}
{"smiles": "Cc1cc(Nc2cc(N3CCN(C)CC3)nc(/C=C/c3ccccc3)n2)n[nH]1", "Potency": "1.72 µM (active)"}
{"smiles": "NS(=O)(=O)c1ccc(Nc2nc(OCC3CCCCC3)c3[nH]cnc3n2)cc1", "activity change, negative = viability loss": "-8.8% (inactive)"}
{"smiles": "Cn1c(=O)c(F)c(Nc2ccc(I)cc2F)c2c(=O)n(CC(O)CO)cnc21", "note": "(configuration not stated)", "Potency": "2.73 µM (active)"}
{"smiles": "Cc1cnc(Nc2ccc(OCCN3CCCC3)cc2)nc1Nc1cccc(S(=O)(=O)NC(C)(C)C)c1", "Potency": "1.72 µM (active)"}
{"smiles": "Cc1nc(N)ncc1-c1nc(N2CCOCC2)c2sc(C(C)(C)O)cc2n1", "Potency": "1.53 µM (active)"}
